In PubChem BioAssay (NCATS):
Values without a mark were called inactive. Calls come from the whole dose curve; as a rule, active = well fitted curve in the direction sought with a large enough effect; inactive = no such curve, though single readings can be large or run the other way.

target: Alpha-galactosidase (Coffea arabica) (UniProt Q42656); assay: Counterscreen for Glucocerebrosidase Inhibitors: qHTS Assay for Coffee Bean alpha-Galactosidase at pH 5.9 (AID 998); conditions: coffee bean alpha-galactosidase enzyme assay; series mostly up to 76.9 µM; activity, negative = inhibition: at the top concentration;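 note: plate controls were uninhibited enzyme for no effect and no-enzyme basal signal for full effect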
Sequence (Q42656 whole entry, looked up): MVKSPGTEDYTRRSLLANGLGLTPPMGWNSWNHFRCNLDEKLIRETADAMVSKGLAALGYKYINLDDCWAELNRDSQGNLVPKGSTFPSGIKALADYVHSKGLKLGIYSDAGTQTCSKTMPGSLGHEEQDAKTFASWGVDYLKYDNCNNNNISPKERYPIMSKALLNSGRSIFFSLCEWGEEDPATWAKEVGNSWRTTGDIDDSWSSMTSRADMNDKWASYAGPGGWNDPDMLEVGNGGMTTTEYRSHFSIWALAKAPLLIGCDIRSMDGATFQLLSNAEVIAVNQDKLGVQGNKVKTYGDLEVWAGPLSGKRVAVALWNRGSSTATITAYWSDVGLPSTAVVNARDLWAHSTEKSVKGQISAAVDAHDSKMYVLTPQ
Outline: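 Enzyme 2 nM + cpd (0.7 nM–77 uM titration) + 4-MU-alpha-Gal 80 uM, pH 5.9 citrate/Tween-20, RT 20 min, NaOH/glycine stop pH 10, fluor 365/440. Normalized to no-enzyme and full-activity controls; Hill-fit AC50.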

Compound	activity, negative = inhibition [%]
O=C1c2c(O)ccc(O)c2C(=O)c2c(NCCNCCO)ccc(NCCNCCO)c21	-0.938
CN1CCC(=C2c3ccccc3C=Cc3ccccc32)CC1	-5.55
NS(=O)(=O)c1cc2c(cc1Cl)NC=NS2(=O)=O	-4.12
CN1CCN(C2=Nc3ccccc3Oc3ccc(Cl)cc32)CC1	-3.13
O=c1n(CCCN2CCN(c3cccc(Cl)c3)CC2)nc2ccccn12	0.844
Cc1ccccc1N1C(=O)c2cc(S(N)(=O)=O)c(Cl)cc2NC1C (stereo unspecified)	1.43
CCCNC(=O)NS(=O)(=O)c1ccc(Cl)cc1	-1.77
Cc1ccc(S(=O)(=O)NC(=O)NN2CCCCCC2)cc1	-1.21
CCOC(=O)N1CCC(=C2c3ccc(Cl)cc3CCc3cccnc32)CC1	-1.36
Nc1nc2c(ncn2COC(CO)CO)c(=O)[nH]1	1.73
CN/C(=C\[N+](=O)[O-])NCCSCc1ccc(CN(C)C)o1	1.63
CN[C@H]1CC[C@@H](c2ccc(Cl)c(Cl)c2)c2ccccc21	-2.76
CC(C)OC(=O)C(C)(C)Oc1ccc(C(=O)c2ccc(Cl)cc2)cc1	-2.54
CCN(CC)CCNC(=O)c1cc(Cl)c(N)cc1OC	0.841
CC[N+](C)(C)c1cccc(O)c1	-1.94
COC(=O)Nc1nc2ccc(C(=O)c3cccs3)cc2[nH]1	-3.96
NNc1nncc2ccccc12	4.09
Cc1cnc(C(=O)NCCc2ccc(S(=O)(=O)NC(=O)NC3CCCCC3)cc2)cn1	2.11
CCN(CC)CCOC(=O)C1(C2CCCCC2)CCCCC1	-4.15
NC12CC3CC(CC(C3)C1)C2	2.06
COc1cc(Cc2cnc(N)nc2N)cc(OC)c1OC	-1.88
